Assay [1] deals with Rap guanine nucleotide exchange factor 4 (Homo sapiens) (UniProt Q8WZA2). In words: Confirmatory qHTS for agonist of cAMP-regulated guanine nucleotide exchange factor 4 (EPAC2) (AID 1645884).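 Further: nucleotide exchange releases bodipy-GDP from Rap1 and this lowers its fluorescence; nearly all actives have a fitted effect of over 65% in size.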
Assay [2] can be described thus: qHTS Assay for Identification of Small Molecule Agonists for Hypoxia Response Element Signaling Pathway (AID 914; active means well fitted activation curve with a large enough effect in the signal ratio, with a control signal flat, not every such curve was filed as active; the % refers to the signal ratio). Conditions: ME-180 (cervical carcinoma) HRE-bla reporter, beta-lactamase ratio, CoCl2, 17 h; activation: hits give high values. The essentials: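 HRE-bla ME-180 cells, overnight plating in Opti-MEM with 0.5% dialyzed FBS; cpd titration + EC50 CoCl2, 17 h, 37 degrees Celsius; CCF4 2.5 h RT; 460/530 nm ratio; AC50.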
Background: Quantitative high-throughput screening tests each substance at several concentrations.

Assay [3] concerns the target DNA dC->dU-editing enzyme APOBEC-3G (Homo sapiens) (UniProt Q9HC16). In words: qHTS for inhibitors of Vif-A3G interactions: Validation (AID 588379). The essentials: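 HeLa cells stably expressing Vif and A3G-eYFP, 700 cells/well, incubated overnight at 37 deg C, then exposed to compound overnight at 37 deg C. Inhibition of Vif-mediated degradation read as increased yellow fluorescence (Ex 488/Em 500-530) by laser-scanning cytometry.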

The target of assay [4] is Rap guanine nucleotide exchange factor 4 (Homo sapiens) (UniProt Q8WZA2). Description: Confirmatory qHTS for antagonist of cAMP-regulated guanine nucleotide exchange factor 4 (EPAC2) (AID 1645885). Further: potency means the concentration at half of the fitted maximal effect; nearly all actives have a fitted effect of over 25% in size.
Assay [5] is described as follows: Confirmation and Secondary Assay for Modulators of Hemoglobin Beta Chain Splicing at IVS2 654 locus (AID 910).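 Further: HeLa cells stably carrying EGFP split by mutant beta-globin IVS2-654 intron.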 A digest of the protocol: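 Readout: per-well total peak green fluorescence (488 nm ex, 500–520 nm em) from objects 5–250 µm, reflecting correct splicing of an EGFP-654 reporter. Compounds were applied for 2 days at 37 °C to overnight-plated HeLa EGFP-654 cells; controls were DMSO and 500 nM IVS2-654 PNA.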

Assay [6] in a line: Confirmation and Secondary Assay for Modulators of Hemoglobin Beta Chain Splicing at IVS2 705 locus (AID 930).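 Further: HeLa cells stably expressing the EGFP-705 splicing reporter; GFP fluorescence per well restored by corrected splicing of the IVS2-705 intron in EGFP; series mostly up to about 46 µM.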 A digest of the protocol: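 Read-out: total peak GFP fluorescence per well (488 nm excitation, 500-520 nm emission) by laser-scanning cytometry. Cells: HeLa EGFP-705 splicing reporter, 2 days compound exposure in Optimem/2% FCS.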
A short description of assay [7]: NCATS anti-infectives library activity on HEK293 viability as a counter-qHTS vs the C. elegans viability qHTS (AID 1745854).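 Further: HEK293 cells exposed to compounds for 24 hr before the viability read.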 A digest of the protocol: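 Cytotoxicity in human HEK293 cells is measured by ATP-dependent CellTiter-Glo luminescence following a 24 hr incubation with titrated library compounds at 37C. Top final concentration is 41.7 uM.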
Assay [8] in a line: NCATS anti-infectives library activity on the primary C. elegans qHTS viability assay (AID 1745855; calls by dose curve; further: potency means the concentration at half of the fitted maximal effect). Conditions: C. elegans worm area imaging, day 7. An excerpt: Assay Development and Screening Technology Laboratory (ADST)
National Center for Advancing Translational Sciences (NCATS), Rockville, MD
National Institute of Health (NIH), Bethesda, Maryland
Caenorhabditis elegans has helped elucidate the evolutionarily conserved genetics underlying pathways and cellular processes implicated in human disease and may be ideally positioned to reveal novel pharmacological properties of exiting drugs. The organism's short life cycle and microscopic size is applicable to the technical requirements of high-throughput screening. Here a quantitative high-throughput screening (qHTS)-based forward chemical biology platform has been developed using C. elegans. 384-well microtiter plate laser scanning cytometry was used in the rapid detection and quantification of the fluorescent protein-encoded phenotype to score worm viability. […]
1. […] P. (2006) Quantitative high-throughput screening: A titration-based approach that efficiently identifies biological activities in large chemical libraries, P Natl Acad Sci USA 103, 11473-11478.
2. […] P., and Inglese, J. (2006) Fluorescent protein-based cellular assays analyzed by laser-scanning microplate cytometry in 1536-well plate format, Method Enzymol 414, 566-589. […]
SEQUENCE No. (e.g., 1, 2, 3, etc.); […] (e.g., C. elegans, Compounds, Incubation, Read, etc.); VALUE and DESCRIPTION. […]

Values without a mark were called inactive. Results filed as inconclusive are left out. Where a call stands in place of a potency, no number is given. The source made the active and inactive calls. Unless noted, the call rests on the fitted dose curve; in most records, active means well fitted curve in the direction sought with a large enough effect; inconclusive means small, poorly fitted or top-dose-only effect, or another doubt; inactive means no such curve, though single readings can be large; an effect the other way counts as inactive or inconclusive.

Chain of Rap guanine nucleotide exchange factor 4 (Homo sapiens) (Q8WZA2 whole entry, looked up): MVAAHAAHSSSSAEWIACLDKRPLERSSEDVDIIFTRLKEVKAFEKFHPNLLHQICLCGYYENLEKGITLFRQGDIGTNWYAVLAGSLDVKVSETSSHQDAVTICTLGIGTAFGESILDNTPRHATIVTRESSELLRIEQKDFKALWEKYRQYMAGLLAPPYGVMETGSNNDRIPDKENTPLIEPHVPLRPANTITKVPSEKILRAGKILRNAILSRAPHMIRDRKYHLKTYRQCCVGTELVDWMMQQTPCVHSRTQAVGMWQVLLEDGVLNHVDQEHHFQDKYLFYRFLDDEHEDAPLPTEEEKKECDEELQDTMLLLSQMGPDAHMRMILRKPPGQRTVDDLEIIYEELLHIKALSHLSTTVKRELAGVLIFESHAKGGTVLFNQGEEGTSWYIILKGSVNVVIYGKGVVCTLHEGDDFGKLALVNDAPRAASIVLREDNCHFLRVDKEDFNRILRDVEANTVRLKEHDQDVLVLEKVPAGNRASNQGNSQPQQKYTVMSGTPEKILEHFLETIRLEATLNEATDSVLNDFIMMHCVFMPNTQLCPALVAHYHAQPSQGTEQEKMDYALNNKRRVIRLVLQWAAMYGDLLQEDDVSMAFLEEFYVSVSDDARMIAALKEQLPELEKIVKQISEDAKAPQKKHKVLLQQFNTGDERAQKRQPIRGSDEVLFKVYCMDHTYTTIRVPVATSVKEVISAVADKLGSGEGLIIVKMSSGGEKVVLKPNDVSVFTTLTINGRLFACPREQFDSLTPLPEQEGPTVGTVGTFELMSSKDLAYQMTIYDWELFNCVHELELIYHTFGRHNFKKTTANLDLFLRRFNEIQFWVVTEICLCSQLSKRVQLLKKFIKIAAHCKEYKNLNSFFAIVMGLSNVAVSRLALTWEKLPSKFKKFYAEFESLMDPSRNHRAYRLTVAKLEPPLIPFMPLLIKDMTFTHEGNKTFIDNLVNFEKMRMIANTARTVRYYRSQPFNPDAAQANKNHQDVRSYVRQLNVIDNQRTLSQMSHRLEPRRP
Chain of DNA dC->dU-editing enzyme APOBEC-3G (Homo sapiens) (Q9HC16 whole entry, looked up): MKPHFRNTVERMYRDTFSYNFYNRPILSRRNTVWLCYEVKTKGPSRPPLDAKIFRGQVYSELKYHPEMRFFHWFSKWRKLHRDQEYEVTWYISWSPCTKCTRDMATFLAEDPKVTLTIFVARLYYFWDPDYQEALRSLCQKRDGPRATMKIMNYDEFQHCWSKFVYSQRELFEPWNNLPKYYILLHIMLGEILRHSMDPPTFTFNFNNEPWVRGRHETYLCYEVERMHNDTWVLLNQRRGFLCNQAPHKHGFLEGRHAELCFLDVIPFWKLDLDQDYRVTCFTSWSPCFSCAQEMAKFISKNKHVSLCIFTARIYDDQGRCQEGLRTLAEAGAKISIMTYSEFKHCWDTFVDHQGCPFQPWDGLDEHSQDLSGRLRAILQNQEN

As to `O=C(c1csnn1)N1CCC2(CC1)CN(c1cccc(-c3ccccc3)c1)C2`, the Potency result in assay [1] is “inactive”. In the case of `COc1ccc(CNc2ccnc(-c3cccc(C#N)c3)n2)c(OC)c1`, the activation in assay [2] is -5.53%. In addition, in assay [1], the Potency entry is “inactive”. Take `COc1ccc(C(=O)N2CCC3(CCCN(Cc4cc(C(F)(F)F)cc(C(F)(F)F)c4)C3)CC2)cc1`: the Potency result in assay [1] is “inactive”. For `Cc1c(CC(C)(C)C(=O)O)n(Cc2ccc(Cl)cc2)c2ccc(F)cc12`, the molecule was classed as inactive in assay [3]. Also, the Potency result in assay [1] is “inactive”. In addition, in assay [4], the Potency is 27.8 µM (active). In the case of `COc1ccccc1CNc1nc(-c2cccnc2)nc2ccccc12`, the Potency result in assay [1] is “inactive”. In the case of `COc1cccc(Cn2c(=O)c(-c3ccc(Cl)cc3)nc3cnc(N4CCNCC4)nc32)c1`, the Potency in assay [4] is 39.3 µM (active).

For the molecule `COc1c(O)cc2oc3cc(O)c(CC=C(C)C)c(O)c3c(=O)c2c1CC=C(C)C`, in assay [5], the Potency result is “inactive”. Also, the molecule was called inactive in assay [6], in assay [3] and in assay [7]. Moreover, the Potency in assay [8] was 6.48 µM (active).

As for `COc1ccc(C(=O)N2CCC[C@@]3(CCN(Cc4cc(C(F)(F)F)cc(C(F)(F)F)c4)C3)C2)cc1`, in assay [1], the Potency entry was “inactive”. The Potency in assay [4] was 55.5 µM (active).

For `COc1cccc(-c2nc(NCc3ccc(OC)cc3OC)c3ccccc3n2)c1`, the Potency entry in assay [1] was “inactive”. With `Cc1ccccc1-c1ccc2ncnc(NCc3cccs3)c2c1`, the activation in assay [2] was 2.83%. On to `COc1ccc(-n2c(=O)c(-c3ccccc3)nc3cnc(N4CCOCC4)nc32)cc1`, for which, in assay [2], the activation was -1.88%.

The record behind these values is PubChem BioAssay (NCATS).
